Experimental data as given in PubChem BioAssay (Tox21).
Results filed as inconclusive are left out. Calls of active or inactive are those of the source. Unless noted, calls come from the whole dose curve; as a rule, active = well fitted curve in the direction sought with a large enough effect in the repeat runs; inconclusive = weak or mixed curves; inactive = no such curve, though single readings can be large; an effect the other way counts as inactive or inconclusive.

Columns and labels:
[1] = qHTS assay to identify small molecule agonists of the androgen receptor (AR) signaling pathway in the presence of an antagonist - cell viability counter screen (AID 1259379);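 note: MDA-kb2 human breast cancer cells carrying an MMTV luciferase reporter; series mostly up to about 92 µM; nearly all actives have a fitted effect of over 25% in size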
Procedure, shortened: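 Cytotoxicity counter-screen run in the same wells as the nilutamide-challenged (3.0 µM final) AR agonist assay in MDA-kb2 cells. Compounds tested at 15 concentrations for 16 h, 37 °C without CO2; CellTiter-Fluor fluorescence read.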

[2] = qHTS assay to identify small molecule antagonists of the estrogen receptor beta (ER-beta) signaling pathway - cell viability counter screen (AID 1259382);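 note: HEK293T cells carrying ER-beta-UAS-bla reporter stimulated with estradiol; series mostly up to about 92 µM; nearly all actives have a fitted effect of over 55% in size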
Procedure, shortened: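 Cytotoxicity was measured in the same wells by CellTiter-Glo luminescence after 30 min at room temperature. Cells were ER-beta-bla HEK293T in charcoal-stripped serum, given compound together with 1 nM E2 and incubated 16 h at 37C.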

[3] = target: Estrogen receptor (Homo sapiens) (UniProt P03372); test: qHTS assay to identify small molecule agonists of the estrogen receptor alpha (ER-alpha) signaling pathway in the presence of an antagonist (AID 1259383; calls by dose curve; note: top concentration of the series differs between compounds; nearly all actives have a fitted effect of over 15% in size)
Chain of Estrogen receptor (Homo sapiens) (P03372 whole entry, looked up): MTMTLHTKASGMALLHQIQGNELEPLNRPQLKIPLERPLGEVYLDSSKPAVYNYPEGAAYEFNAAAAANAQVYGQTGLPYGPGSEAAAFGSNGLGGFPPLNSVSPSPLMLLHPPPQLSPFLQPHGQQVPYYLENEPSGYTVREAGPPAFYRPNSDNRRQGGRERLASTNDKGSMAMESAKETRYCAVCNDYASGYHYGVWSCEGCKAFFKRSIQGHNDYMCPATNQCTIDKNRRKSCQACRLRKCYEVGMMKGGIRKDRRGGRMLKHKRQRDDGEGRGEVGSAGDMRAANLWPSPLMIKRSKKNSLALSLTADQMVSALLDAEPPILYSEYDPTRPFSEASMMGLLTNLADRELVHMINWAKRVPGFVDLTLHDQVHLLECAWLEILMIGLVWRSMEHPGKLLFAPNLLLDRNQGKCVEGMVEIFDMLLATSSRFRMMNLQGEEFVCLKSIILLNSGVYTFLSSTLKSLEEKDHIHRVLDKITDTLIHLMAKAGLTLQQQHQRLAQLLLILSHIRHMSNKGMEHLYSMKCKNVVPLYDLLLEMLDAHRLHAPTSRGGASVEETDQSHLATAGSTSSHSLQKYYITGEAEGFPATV
Procedure, shortened: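 Agonist-mode confirmation run in the presence of 10.0nM (final) ICI-182,780 antagonist. The reporter was ERE-driven luciferase in VM7Luc4E2 cells, grown in charcoal-stripped serum. Cells were exposed to 15-concentration compound series for 22hr, then ONE-Glo luminescence was read.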

[4] = qHTS assay to identify small molecule agonists or antagonists of the thyroid stimulating hormone receptor (TSHR) signaling pathway - wild type cell line counter screen (AID 1259384; calls by dose curve)
Procedure, shortened: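 Wild-type Hek293 cells, 800/well, 18 h at 37C, then compound with Ro20-1724 for 30 min RT. cAMP by HTRF (cAMP-d2/anti-cAMP cryptate), 1 h RT, fluorescence read. 15 concentrations, triplicates.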

[5] = qHTS assay to identify small molecule agonists of the estrogen receptor alpha (ER-alpha) signaling pathway in the presence of an antagonist - cell viability counter screen (AID 1259386); note: series mostly up to about 92 µM; nearly all actives have a fitted effect of over 30% in size
Procedure, shortened: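 Compounds tested at 15 concentrations for 22 h at 37C alongside 10.0nM (final) ICI-182,780 antagonist, in VM7Luc4E2 cells grown in phenol red-free, charcoal-stripped medium. Viability read by CellTiter-Fluor fluorescence after 1 h reagent incubation.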

[6] = target: Progesterone receptor (Homo sapiens) (UniProt P06401); test: qHTS assay to identify small molecule agonists of the progesterone receptor (PR) signaling pathway (AID 1346784; calls by dose curve; note: nearly all actives have a fitted effect of over 30% in size)
Chain of Progesterone receptor (Homo sapiens) (P06401 whole entry, looked up): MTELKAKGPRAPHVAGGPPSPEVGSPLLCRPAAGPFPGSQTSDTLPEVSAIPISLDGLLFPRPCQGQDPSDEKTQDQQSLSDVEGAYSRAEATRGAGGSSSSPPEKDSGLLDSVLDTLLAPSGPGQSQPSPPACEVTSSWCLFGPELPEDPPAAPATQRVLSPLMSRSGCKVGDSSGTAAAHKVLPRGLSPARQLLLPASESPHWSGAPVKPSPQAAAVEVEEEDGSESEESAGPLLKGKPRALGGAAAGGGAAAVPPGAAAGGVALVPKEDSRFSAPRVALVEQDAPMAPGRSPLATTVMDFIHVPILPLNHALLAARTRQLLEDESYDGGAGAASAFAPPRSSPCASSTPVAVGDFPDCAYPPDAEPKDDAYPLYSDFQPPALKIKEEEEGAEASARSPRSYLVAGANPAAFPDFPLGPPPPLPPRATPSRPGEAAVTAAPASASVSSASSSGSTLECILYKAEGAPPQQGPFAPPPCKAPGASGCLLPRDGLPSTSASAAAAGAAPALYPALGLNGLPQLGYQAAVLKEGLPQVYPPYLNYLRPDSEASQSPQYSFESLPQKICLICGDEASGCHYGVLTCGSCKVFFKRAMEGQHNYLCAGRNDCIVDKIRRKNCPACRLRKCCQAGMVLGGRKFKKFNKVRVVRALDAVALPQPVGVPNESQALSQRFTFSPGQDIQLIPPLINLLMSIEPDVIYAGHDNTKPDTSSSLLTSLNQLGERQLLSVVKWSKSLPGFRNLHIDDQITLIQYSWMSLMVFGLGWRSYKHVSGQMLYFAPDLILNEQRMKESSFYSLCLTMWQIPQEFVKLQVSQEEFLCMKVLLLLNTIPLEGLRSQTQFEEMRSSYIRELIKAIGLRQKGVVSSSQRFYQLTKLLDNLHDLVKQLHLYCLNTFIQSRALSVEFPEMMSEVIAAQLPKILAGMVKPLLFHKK
Procedure, shortened: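 PR-UAS-bla HEK 293T cells (beta-lactamase reporter under UAS) in 2% charcoal-stripped FBS, dosed with 23 nL compound after 6 hr, incubated 16hr at 37C. LiveBLAzer B/G FRET substrate added, fluorescence read after 2 hours.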

[7] = target: Progesterone receptor (Homo sapiens) (UniProt P06401); test: qHTS assay to identify small molecule antagonists of the progesterone receptor (PR) signaling pathway (AID 1346795; active = well fitted inhibition curve with a large enough effect in the signal ratio in the repeat runs, not every such curve was filed as active; the % refers to the signal ratio)
Procedure, shortened: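 PR-UAS-bla HEK293T cells with beta-lactamase reporter under UAS control, in 2% charcoal-stripped FBS, treated with compounds plus 1 nM promegestone (R5020, final) for 16 hr at 37C. Read-out: FRET beta-lactamase substrate fluorescence after 2 hr at room temperature.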

[8] = qHTS assay to identify small molecule agonists of the progesterone receptor (PR) signaling pathway - cell viability counter screen (AID 1346799; calls by dose curve; note: nearly all actives have a fitted effect of over 45% in size)
Procedure, shortened: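 Counter screen in the PR-UAS-bla HEK293T wells (2% charcoal-stripped FBS, 16 h compound exposure at 37 C) after the bla read. CellTiter-Glo added, 30 min at room temperature, luminescence read as cell viability.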

[9] = qHTS assay to identify small molecule antagonists of the TGF-beta/Smad signaling pathway - cell viability counter screen (AID 1346824); note: nearly all actives have a fitted effect of over 50% in size
Procedure, shortened: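 SBE-bla HEK 293T cells, incubated overnight, then compound plus 0.25 ng/mL TGF-beta1 (stock added) for 5 hr at 37 C. Viability was read in the same wells by CellTiter-Glo luminescence after 30 min at room temperature.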

[10] = qHTS assay to identify small molecule agonists of the TGF-beta/Smad signaling pathway - cell viability counter screen (AID 1346829); note: top concentration of the series differs between compounds; nearly all actives have a fitted effect of over 45% in size
Procedure, shortened: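 CellTiter-Glo luminescence readout; SBE-bla HEK 293T cells, overnight plating, compound 5 hr at 37 C/5% CO2, then bla substrate 2 hr RT, then CellTiter-Glo 30 min RT.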

[11] = qHTS assay to identify small molecule agonists of the TGF-beta/Smad signaling pathway (AID 1346859; active = well fitted activation curve with a large enough effect in the signal ratio in the repeat runs, not every such curve was filed as active; the % refers to the signal ratio; note: series mostly up to about 77 µM)
Procedure, shortened: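 SBE-bla HEK293T cells plated overnight, then compound exposure for 5 h at 37 C. Beta-lactamase reporter read with LiveBLAzer B/G FRET substrate after 2 h at room temperature, fluorescence at 405 nm excitation, 460/530 nm emission.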

[12] = target: Thyrotropin-releasing hormone receptor (Homo sapiens) (UniProt P34981); test: qHTS assay to identify small molecule antagonists of the thyrotropin-releasing hormone receptor (TRHR) signaling pathway (AID 1346877; active = well fitted inhibition curve with a large enough effect in the repeat runs, not every such curve was filed as active; note: series mostly up to about 51 µM)
Chain of Thyrotropin-releasing hormone receptor (Homo sapiens) (P34981 whole entry, looked up): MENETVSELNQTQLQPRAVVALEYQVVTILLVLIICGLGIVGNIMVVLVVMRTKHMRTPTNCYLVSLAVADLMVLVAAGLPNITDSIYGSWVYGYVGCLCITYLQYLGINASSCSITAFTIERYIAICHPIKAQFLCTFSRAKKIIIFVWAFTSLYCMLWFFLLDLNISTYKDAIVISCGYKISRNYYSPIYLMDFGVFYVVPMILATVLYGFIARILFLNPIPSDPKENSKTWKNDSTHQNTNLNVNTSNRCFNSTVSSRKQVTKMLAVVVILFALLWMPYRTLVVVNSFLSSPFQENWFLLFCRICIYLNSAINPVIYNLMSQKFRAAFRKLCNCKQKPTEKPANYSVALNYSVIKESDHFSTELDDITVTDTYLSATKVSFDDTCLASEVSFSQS
Procedure, shortened: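 Antagonist mode: after a 5 min room-temperature compound exposure, cells were stimulated with 1 nM (final) TRH. Dye-loaded TRHR-HEK293 cells were used, and calcium-dependent fluorescence was followed for 3 min, with 15-point titrations run in triplicate.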

[13] = target: Thyrotropin-releasing hormone receptor (Homo sapiens) (UniProt P34981); test: qHTS assay to identify small molecule agonists of the thyrotropin-releasing hormone receptor (TRHR) signaling pathway (AID 1346891; calls by dose curve; note: series mostly up to about 58 µM)
Procedure, shortened: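 HEK293 cells expressing TRHR plated 18 h at 37 C/5% CO2, calcium dye-loaded 2 h at 37 C, then compound added (agonist mode); kinetic calcium fluorescence read 3 min at 1 s intervals; 15 concentrations in triplicate.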

[14] = Human pregnane X receptor (PXR) small molecule agonists, qHTS cell viability counter screen (AID 1346977); note: nearly all actives have a fitted effect of over 50% in size
Procedure, shortened: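 PXR-Luc HepG2 cells (2,000/well, 5% charcoal-stripped FBS) preincubated 5 hr, then exposed to compounds 24 hr at 37 C. Viability read in the same wells by CellTiter-Fluor fluorescence, reagent added at 23 hr, 1 hr incubation.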

[15] = qHTS assay to identify small molecule agonists of the estrogen receptor beta (ER-beta) signaling pathway - cell viability counter screen (AID 1259380); note: nearly all actives have a fitted effect of over 30% in size
Procedure, shortened: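 Cell viability counter screen: CellTiter-Glo luminescence (30 min, room temperature) measured in the same wells as the beta-lactamase readout, after 16 hr compound exposure at 37C of ER-beta-bla HEK293T cells in 2% charcoal-stripped FBS medium.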

[16] = target: Thyrotropin receptor (Homo sapiens) (UniProt P16473); test: qHTS assay to identify small molecule antagonists of the thyroid stimulating hormone receptor (TSHR) signaling pathway (AID 1259385; calls by dose curve; note: nearly all actives have a fitted effect of over 20% in size)
Chain of Thyrotropin receptor (Homo sapiens) (P16473 whole entry, looked up): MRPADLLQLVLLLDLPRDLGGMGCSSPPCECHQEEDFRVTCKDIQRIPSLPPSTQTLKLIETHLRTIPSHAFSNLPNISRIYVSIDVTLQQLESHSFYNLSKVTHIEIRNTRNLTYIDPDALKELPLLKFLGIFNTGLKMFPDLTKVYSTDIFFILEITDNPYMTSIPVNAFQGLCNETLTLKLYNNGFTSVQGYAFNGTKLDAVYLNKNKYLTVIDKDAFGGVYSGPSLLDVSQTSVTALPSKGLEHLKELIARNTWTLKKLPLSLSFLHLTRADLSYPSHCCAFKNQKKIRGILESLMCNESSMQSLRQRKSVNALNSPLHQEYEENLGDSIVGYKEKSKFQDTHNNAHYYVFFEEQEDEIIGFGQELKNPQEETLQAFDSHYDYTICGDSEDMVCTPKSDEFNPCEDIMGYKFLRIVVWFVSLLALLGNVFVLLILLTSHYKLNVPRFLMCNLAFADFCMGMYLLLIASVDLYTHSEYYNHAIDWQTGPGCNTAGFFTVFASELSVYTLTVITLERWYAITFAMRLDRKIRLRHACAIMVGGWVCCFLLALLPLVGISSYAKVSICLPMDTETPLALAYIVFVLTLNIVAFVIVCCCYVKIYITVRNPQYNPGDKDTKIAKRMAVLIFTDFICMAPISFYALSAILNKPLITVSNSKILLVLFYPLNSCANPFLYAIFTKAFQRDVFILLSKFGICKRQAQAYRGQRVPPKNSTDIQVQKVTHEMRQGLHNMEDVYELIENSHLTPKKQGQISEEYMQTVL
Procedure, shortened: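 TSHR-HEK293 cells (800/well) plated 18 h, then compounds with Ro20-1724 and TSH at 1.5 ng/mL final, 30 min at room temperature. cAMP quantified by HTRF (cAMP-d2/anti-cAMP-cryptate, 1 h); 15 concentrations in triplicate.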

[17] = qHTS assay to identify small molecule antagonists of the progesterone receptor (PR) signaling pathway - cell viability counter screen (AID 1346798); note: series mostly up to about 92 µM; nearly all actives have a fitted effect of over 50% in size
Procedure, shortened: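 PR-UAS-bla HEK293T cells, 3,000/well in 2% charcoal-stripped FBS medium, dosed with compounds plus R5020 agonist and incubated 16 h at 37C. Viability then measured in the same wells by CellTiter-Glo luminescence after 30 min at RT.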

Measured: Potency

Cc1ncc(COP(=O)(O)O)c(C=O)c1O
not listed: [15] | [16] | [17]
inactive: all other assays above

NCCCC(N)(C(=O)O)C(F)F (centres undefined)
not listed: [3] | [12] | [14]
inactive: all other assays above

COc1cccc(OC)c1C(=O)N[C@@H]1C(=O)N2[C@@H]1SC(C)(C)[C@@H]2C(=O)O
not listed: [2] | [3] | [6] | [7] | [12] | [13] | [17]
inactive: all other assays above

COc1ccccc1OCC1CNC(=O)O1 (centres undefined)
not listed: [2] | [3] | [9] | [10]
inactive: all other assays above

Clc1cc(Cl)c(Cl)nc1Cl
not listed: [2] | [3] | [7] | [9]
inactive: all other assays above
